Data from PubChem BioAssay (EPA / NIEHS).
Results filed as inconclusive are left out. Activity calls are given as the source filed them. The calls were made as follows, unless noted: active = hit-call score of the fitted dose curve at least 0.9, where 1 is the maximum; inactive = score below 0.9.

Legend:
[1] = ACEA_ER_80hr: ACEA Biosciences xCELLigence Real-Time Cell Analysis on Estrogen Receptor Agonism for Proliferation (AID 2282667; active = hit-call score of the fitted dose curve at least 0.9, where 1 is the maximum); conditions: T47D proliferation, impedance (xCELLigence), 80 h
Procedure, shortened: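 Impedance readout (RT-CES) of T47D proliferation at 80 h post-dose; gain of signal vs DMSO baseline. Compounds: 8 conc, 1:4 serial, top 100 uM final, ≤0.5% DMSO; biological duplicate.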

[2] = ATG_CRE_CIS: Attagene CIS-FACTORIAL HepG2 Assay for human cAMP Responsive Element (CRE) binding protein 3 (AID 2282926); conditions: HepG2 CRE cis-reporter, Attagene multiplexed mRNA; actives raise or lower the signal
Procedure, shortened: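 Readout: fluorescently labelled reporter transcripts resolved by capillary electrophoresis after RT-PCR, taken 24 h post-dosing in transfected HepG2. Endogenous transcription factor activity drives each cis-element reporter; gain or loss of signal fitted relative to DMSO control.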

[3] = molecular target: CCAAT/enhancer-binding protein beta (Homo sapiens) (UniProt P17676); experiment: ATG_C_EBP_CIS: Attagene CIS-FACTORIAL HepG2 Assay for human CCAAT/Enhancer Binding Protein (C/EBP) beta (AID 2282927); conditions: HepG2 Attagene cis-factorial transcription factor reporter; actives raise or lower the signal
Chain of CCAAT/enhancer-binding protein beta (Homo sapiens) (P17676 whole entry, looked up): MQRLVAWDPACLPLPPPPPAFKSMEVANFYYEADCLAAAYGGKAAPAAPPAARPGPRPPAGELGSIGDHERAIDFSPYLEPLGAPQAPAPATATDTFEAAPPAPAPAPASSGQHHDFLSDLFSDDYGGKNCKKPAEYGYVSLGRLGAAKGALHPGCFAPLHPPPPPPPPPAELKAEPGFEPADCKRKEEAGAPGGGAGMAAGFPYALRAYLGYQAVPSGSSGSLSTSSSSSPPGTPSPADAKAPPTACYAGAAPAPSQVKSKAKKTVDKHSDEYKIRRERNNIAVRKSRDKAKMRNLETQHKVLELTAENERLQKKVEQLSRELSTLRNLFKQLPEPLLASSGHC
Procedure, shortened: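 HepG2, transient MRTU transfection, 24 h treatment. RT-PCR plus CE fluorescence; DMSO negative control, bidirectional fit.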

[4] = ATG_CMV_CIS: Attagene CIS-FACTORIAL HepG2 Assay for human CMV (Internal Marker) (AID 2282928); conditions: HepG2 CMV promoter reporter, transcription factor profiling; actives raise or lower the signal;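 also: endpoint acts as a background internal control marker rather than a target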
Procedure, shortened: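 24 h chemical treatment, HepG2 with transient multi-reporter transfection; RNA → oligo(dT) RT → PCR → 6-FAM extension → HpaI digest → CE fluorescence. Bidirectional fit, DMSO negative control.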

[5] = molecular target: Aryl hydrocarbon receptor (Homo sapiens) (UniProt P35869); experiment: ATG_Ahr_CIS: Attagene CIS-FACTORIAL HepG2 Assay for human Aryl Hydrocarbon Receptor (Ahr) (AID 2282930); conditions: HepG2 AhR cis-factorial reporter transcription; actives raise or lower the signal
Chain of Aryl hydrocarbon receptor (Homo sapiens) (P35869 whole entry, looked up): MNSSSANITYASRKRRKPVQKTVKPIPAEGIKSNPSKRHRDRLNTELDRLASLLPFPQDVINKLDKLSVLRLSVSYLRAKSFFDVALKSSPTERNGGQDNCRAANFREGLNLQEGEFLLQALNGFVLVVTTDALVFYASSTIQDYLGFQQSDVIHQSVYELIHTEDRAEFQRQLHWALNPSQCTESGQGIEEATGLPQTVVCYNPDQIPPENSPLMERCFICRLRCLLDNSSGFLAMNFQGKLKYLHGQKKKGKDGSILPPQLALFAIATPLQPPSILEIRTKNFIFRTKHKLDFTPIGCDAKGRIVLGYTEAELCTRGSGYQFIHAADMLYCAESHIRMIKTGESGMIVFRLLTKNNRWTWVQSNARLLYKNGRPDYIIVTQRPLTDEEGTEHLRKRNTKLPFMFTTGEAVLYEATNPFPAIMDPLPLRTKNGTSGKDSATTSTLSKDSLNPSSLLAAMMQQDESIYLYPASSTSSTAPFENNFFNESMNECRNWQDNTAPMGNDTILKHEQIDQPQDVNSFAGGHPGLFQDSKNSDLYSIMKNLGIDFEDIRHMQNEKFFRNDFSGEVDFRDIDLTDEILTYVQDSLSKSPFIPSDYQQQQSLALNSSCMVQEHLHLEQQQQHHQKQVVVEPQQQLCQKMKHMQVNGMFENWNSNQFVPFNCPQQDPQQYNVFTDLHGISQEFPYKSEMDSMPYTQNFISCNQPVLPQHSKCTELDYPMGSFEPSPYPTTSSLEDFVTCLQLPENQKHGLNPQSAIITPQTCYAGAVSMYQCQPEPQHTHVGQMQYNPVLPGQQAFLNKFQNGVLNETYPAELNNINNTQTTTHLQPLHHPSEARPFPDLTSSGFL
Procedure, shortened: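 Endogenous factor activity is tracked through cis-promoter reporter units transfected into HepG2 cells. Transcript levels at 24 h are read by fluorescent RT-PCR and capillary electrophoresis, with activity in either direction scored relative to DMSO.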

[6] = ATG_AP_1_CIS: Attagene CIS-FACTORIAL HepG2 Assay for human Activator Protein 1 (AP-1) (AID 2282931); conditions: HepG2 Attagene cis-factorial AP-1 reporter mRNA; actives raise or lower the signal
Procedure, shortened: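 After 24 h incubation with test chemical, RNA from transfected HepG2 cells was reverse-transcribed, amplified, fluorescently labelled and digested before capillary electrophoresis. Reporters were driven by cis-regulatory promoters; activity fitted bidirectionally versus DMSO.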

[7] = ATG_BRE_CIS: Attagene CIS-FACTORIAL HepG2 Assay for human Bone Morphogenetic Protein (BMP) Response Element (BRE) (AID 2282933); conditions: HepG2 BMP response element reporter, Attagene transcription factor profiling; actives raise or lower the signal
Procedure, shortened: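 A HepG2 multiplex reporter system measured inducible reporter mRNA 24 h post-dosing. Detection: RT-PCR, 6-FAM primer extension, HpaI digestion, capillary electrophoresis. Activity fitted bidirectionally relative to DMSO.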

[8] = molecular target: Retinoic acid receptor alpha (Homo sapiens) (UniProt P10276); experiment: ATG_DR5_RAR_CIS: Attagene CIS-FACTORIAL HepG2 Assay for human Retinoic Acid Receptor Alpha (RARE), DR5 submotif (AID 2282934); conditions: HepG2 Attagene cis-factorial RARE DR5 reporter, mRNA; actives raise or lower the signal
Chain of Retinoic acid receptor alpha (Homo sapiens) (P10276 whole entry, looked up): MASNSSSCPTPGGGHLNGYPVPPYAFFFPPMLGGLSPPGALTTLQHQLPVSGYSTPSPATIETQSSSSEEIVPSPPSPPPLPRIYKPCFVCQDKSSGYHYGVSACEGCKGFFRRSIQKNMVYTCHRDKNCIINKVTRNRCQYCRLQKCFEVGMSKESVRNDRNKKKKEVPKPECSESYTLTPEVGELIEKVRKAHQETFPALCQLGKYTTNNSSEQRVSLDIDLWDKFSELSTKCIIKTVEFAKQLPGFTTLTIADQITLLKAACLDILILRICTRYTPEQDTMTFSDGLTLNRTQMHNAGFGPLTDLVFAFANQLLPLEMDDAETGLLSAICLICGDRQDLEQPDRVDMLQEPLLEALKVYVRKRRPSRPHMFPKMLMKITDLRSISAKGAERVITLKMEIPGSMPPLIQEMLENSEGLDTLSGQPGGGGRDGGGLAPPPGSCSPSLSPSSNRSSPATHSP
Procedure, shortened: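 After 24 h of chemical exposure, transiently transfected HepG2 cells were lysed for total RNA; the DR5-regulated reporter transcript was quantified via RT-PCR and capillary electrophoresis, with activity fitted bidirectionally against DMSO.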

[9] = molecular target: Transcription factor E2F1 (Homo sapiens) (UniProt Q01094); experiment: ATG_E2F_CIS: Attagene CIS-FACTORIAL HepG2 Assay for human E2F Transcription Factor 1 (AID 2282935); conditions: HepG2 Attagene cis-reporter, E2F reporter RNA transcripts; actives raise or lower the signal
Chain of Transcription factor E2F1 (Homo sapiens) (Q01094 whole entry, looked up): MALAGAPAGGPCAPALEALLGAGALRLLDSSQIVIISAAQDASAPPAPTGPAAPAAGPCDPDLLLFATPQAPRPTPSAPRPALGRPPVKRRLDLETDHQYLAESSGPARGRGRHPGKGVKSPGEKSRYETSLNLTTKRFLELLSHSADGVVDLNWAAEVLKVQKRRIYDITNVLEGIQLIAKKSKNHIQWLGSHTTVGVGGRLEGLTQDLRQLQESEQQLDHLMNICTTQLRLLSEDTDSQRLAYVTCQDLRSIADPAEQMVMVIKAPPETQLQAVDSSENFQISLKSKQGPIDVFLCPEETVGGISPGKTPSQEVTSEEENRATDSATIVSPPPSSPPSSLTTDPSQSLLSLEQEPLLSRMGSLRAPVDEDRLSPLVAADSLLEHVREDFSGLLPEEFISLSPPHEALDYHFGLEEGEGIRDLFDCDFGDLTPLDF
Procedure, shortened: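 Liver-derived HepG2 cells expressing transfected promoter-driven reporter units received test chemical for 24 hours. Signal gains or losses were fitted bidirectionally against DMSO.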

[10] = ATG_M_61_CIS: Attagene CIS-FACTORIAL HepG2 Assay for M61 Transcription Factor (Internal Marker) (AID 2282937); conditions: HepG2 Attagene CIS-FACTORIAL M61 internal marker reporter; actives raise or lower the signal
Procedure, shortened: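 Using transiently transfected HepG2 liver cells, reporter transcript levels were assessed 24 h post-dosing by RT-PCR and capillary electrophoresis. Changes in either direction were fitted relative to DMSO controls.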

[11] = ATG_EGR_CIS: Attagene CIS-FACTORIAL HepG2 Assay for human Early Growth Response 1 (EGR1) (AID 2282938); conditions: HepG2 Attagene CIS-FACTORIAL EGR reporter mRNA; actives raise or lower the signal
Procedure, shortened: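 Fluorescent capillary-electrophoresis signal of reporter cDNA fragments serves as read-out. HepG2 cells bear transiently transfected cis-promoter reporter units and are exposed 24 h; gain- or loss-of-signal is fitted against DMSO.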

[12] = ATG_M_19_CIS: Attagene CIS-FACTORIAL HepG2 Assay for M19 Transcription Factor (Internal Marker) (AID 2282939); conditions: HepG2 Attagene CIS-FACTORIAL M19 internal marker reporter; actives raise or lower the signal
Procedure, shortened: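 Chemical-treated HepG2 (24 h) with MRTU constructs; reporter transcripts detected by fluorescent RT-PCR fragment analysis on capillary electrophoresis. Internal background marker, DMSO as baseline.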

[13] = ATG_ERE_CIS: Attagene CIS-FACTORIAL HepG2 Assay for Estrogen Response Element (ERE) (AID 2282940); conditions: HepG2 ERE cis-reporter, Attagene RNA transcript; actives raise or lower the signal
Procedure, shortened: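 Human liver cells (HepG2) bearing transiently transfected, promoter-regulated reporter units were exposed 24 h. Reporter mRNA induction was detected by capillary electrophoresis of labelled RT-PCR products and fitted bidirectionally to DMSO.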

[14] = ATG_Ets_CIS: Attagene CIS-FACTORIAL HepG2 Assay for human Erythroblast Transformation Specific (ETS) (AID 2282941); conditions: HepG2 ETS cis-reporter transcription, actives raise or lower the signal
Procedure, shortened: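 Cis-regulated reporter mRNA induction in HepG2 (transient transfection), 24 h exposure, RT-PCR plus capillary electrophoresis detection; DMSO serves as negative control and baseline.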

[15] = molecular target: Hepatocyte nuclear factor 3-beta (Homo sapiens) (UniProt Q9Y261); experiment: ATG_FoxA2_CIS: Attagene CIS-FACTORIAL HepG2 Assay for human Forkhead box A2 (FOXA2) (AID 2282942); conditions: HepG2 cis-reporter transcription factor activity, 24 h; actives raise or lower the signal
Chain of Hepatocyte nuclear factor 3-beta (Homo sapiens) (Q9Y261 whole entry, looked up, the tested form may be a part): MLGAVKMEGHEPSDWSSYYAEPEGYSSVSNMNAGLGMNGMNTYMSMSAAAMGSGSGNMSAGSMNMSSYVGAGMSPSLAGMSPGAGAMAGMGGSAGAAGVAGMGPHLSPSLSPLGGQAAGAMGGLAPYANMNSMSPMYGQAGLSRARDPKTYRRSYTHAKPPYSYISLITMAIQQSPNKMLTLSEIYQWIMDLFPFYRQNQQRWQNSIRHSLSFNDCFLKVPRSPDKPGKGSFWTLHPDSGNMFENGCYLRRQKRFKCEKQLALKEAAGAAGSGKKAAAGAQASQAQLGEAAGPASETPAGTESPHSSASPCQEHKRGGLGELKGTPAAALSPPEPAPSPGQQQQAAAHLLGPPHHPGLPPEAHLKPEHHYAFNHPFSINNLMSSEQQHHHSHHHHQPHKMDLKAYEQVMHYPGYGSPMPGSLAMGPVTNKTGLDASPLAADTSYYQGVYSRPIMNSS
Procedure, shortened: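 Fluorescence signal of reporter cDNA fragments, separated by capillary electrophoresis, reflects endogenous transcription factor activity in transfected HepG2 after 24 h. Both increases and decreases fitted against DMSO.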

[16] = ATG_FoxO_CIS: Attagene CIS-FACTORIAL HepG2 Assay for human Forkhead box O (FoxO) (AID 2282943); conditions: HepG2 Attagene cis-reporter, FoxO element, mRNA; actives raise or lower the signal
Procedure, shortened: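 Transfected HepG2 reporter cells exposed to test chemical for 24 h; reporter RNA measured by reverse transcription, PCR and fluorescent capillary electrophoresis; curves fitted for increases and decreases against DMSO.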

[17] = ATG_GATA_CIS: Attagene CIS-FACTORIAL HepG2 Assay for human GATA Binding Protein (AID 2282944); conditions: HepG2 GATA cis-element reporter, Attagene multiplex mRNA; actives raise or lower the signal
Procedure, shortened: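 Transfected cis-reporter HepG2 cells were treated with chemicals for 24 hours. Total RNA was then converted to cDNA, amplified with reporter-specific primers and analysed by fluorescent capillary electrophoresis, using DMSO-treated wells as baseline.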

[18] = ATG_AP_2_CIS: Attagene CIS-FACTORIAL HepG2 Assay for human Activator Protein 2 (AP-2) (AID 2282932); conditions: HepG2 AP-2 cis-reporter, Attagene transcription factor profiling; actives raise or lower the signal
Procedure, shortened: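 Liver-derived HepG2 line, cis-reporter system measuring endogenous factors; 24 h dosing; reporter mRNA detected by fluorescent RT-PCR and capillary electrophoresis.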

[19] = ATG_E_Box_CIS: Attagene CIS-FACTORIAL HepG2 Assay for human Enhancer Box (E-box) (AID 2282936); conditions: HepG2 E-box cis-reporter transcription, actives raise or lower the signal
Procedure, shortened: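 In this cell-based setup, HepG2 cells bearing transfected promoter-driven reporter units were exposed to chemicals for 24 h; reporter transcripts were amplified, 6-FAM-labelled, cut with HpaI and sized by capillary electrophoresis.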

[20] = ATG_DR4_LXR_CIS: Attagene CIS-FACTORIAL HepG2 Assay for human Liver X Receptor (LXR), DR4 submotif (AID 2282929); conditions: HepG2 Attagene DR4 cis-reporter, mRNA transcription; actives raise or lower the signal
Procedure, shortened: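 After transient transfection with multiplexed cis-promoter reporter units, HepG2 cells received test chemicals for 24 h. Reporter mRNA induction, detected by fluorescence after RT-PCR and capillary electrophoresis, was scored relative to DMSO.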

Measured: AC50

Fc1ccc(Br)cc1
active: [13] 21.1 µM
not listed: [18] | [19] | [20]
inactive: all other assays above

Nc1nc(N)nc(-c2ccccc2)n1
not listed: [4] | [9] | [11] | [13] | [20]
inactive: all other assays above

CCN1CCCC1=O
not listed: [4] | [12] | [19]
inactive: all other assays above

CC(C)CC(=O)OCc1ccccc1
not listed: [4] | [15] | [20]
inactive: all other assays above

CCCCCC[C@@H](O)C/C=C\CCCCCCCC(=O)OCC(O)CO (some centres undefined)
active: [4] 131 µM | [6] 75.7 µM | [18] 158 µM | [11] 151 µM | [14] 178 µM | [16] 178 µM | [17] 128 µM
not listed: [5] | [7] | [9] | [20]
inactive: all other assays above

O=C1CCCCCCCCCCC1
not listed: [4] | [11] | [13] | [15]
inactive: all other assays above

CC(C)c1ccc(O)c(C(C)C)c1
not listed: [4] | [13] | [18]
inactive: all other assays above

CCN(CC)c1cccc(C)c1
not listed: [4] | [12]
inactive: all other assays above

Oc1ccccc1Cc1ccccc1O
active: [20] 114 µM | [11] 72.5 µM | [13] 27.7 µM
not listed: [4] | [5] | [12] | [19]
inactive: all other assays above
